Measurements as given in PubChem BioAssay (NCATS).
Results filed as inconclusive are left out. A call without a number means that no potency is given here. Values without a mark were called inactive. The source made the active and inactive calls. Calls come from the whole dose curve; as a rule, active = well fitted curve in the direction sought with a large enough effect; inconclusive = small, poorly fitted or top-dose-only effect, or another doubt; inactive = no such curve, though single readings can be large; an effect the other way counts as inactive or inconclusive.

Legend:
MCC-13 = assay: qHTS assay to identify novel small-molecules to repurpose for Merkel cell carcinoma treatment (AID 1296009); settings: MCC and control cell lines, CellTiter-Glo viability, 72 h; series mostly up to 46 µM; note: nearly all actives have a fitted effect of over 60% in size
How it was run: (§1)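 Cells were incubated with compound for 72 hr at 37 degree celsius before CellTiter-Glo addition. Luminescence was normalized with no-cell wells as full cytotoxicity and DMSO as baseline.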

MKL-1 = assay: as above; settings: MCC and control cell lines, CellTiter-Glo viability, 72 h; series mostly up to 46 µM
How it was run: as §1

MKL-2 = assay: as above; settings: MCC and control cell lines, CellTiter-Glo viability, 72 h; series mostly up to 46 µM
How it was run: as §1

UISO = assay: as above; settings: MCC and control cell lines, CellTiter-Glo viability, 72 h; series mostly up to 46 µM
How it was run: as §1

WaGa = assay: as above; settings: MCC and control cell lines, CellTiter-Glo viability, 72 h; series mostly up to 46 µM
How it was run: as §1

C33A = assay: Primary qHTS to identify gynecologic anti-cancer compounds using libraries of approved drugs and bioactive compounds (AID 1345084); settings: Gynecologic cancer cell panel viability, ATPlite luminescence, 48 h; series mostly up to 57.5 µM; note: nearly all actives have a fitted effect of over 55% in size
How it was run: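 Five-point cytotoxicity, 48 h drug exposure at 37 C, 5% CO2, on cells seeded 16 h beforehand. ATP content read by ATPlite luminescence.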

MCC-26 = assay: qHTS assay to identify novel small-molecules to repurpose for Merkel cell carcinoma treatment (AID 1296009); settings: MCC and control cell lines, CellTiter-Glo viability, 72 h; series mostly up to 46 µM; note: nearly all actives have a fitted effect of over 60% in size
How it was run: as §1

NIH3T3 = assay: as above; settings: MCC and control cell lines, CellTiter-Glo viability, 72 h; at 44.8 µM (top of the series) unless noted
How it was run: as §1
Potency is the fitted concentration of half-maximal effect.

## COc1cccc2c1C(=O)c1c(O)c3c(c(O)c1C2=O)C[C@@](O)(C(C)=O)C[C@@H]3O[C@H]1C[C@H](N)[C@H](O)[C@H](C)O1
MCC-13
  Potency: 1.06 µM (active)
MKL-1
  Potency: 0.0237 µM (active)
MKL-2
  Potency: 0.0106 µM (active)
UISO
  Potency: 0.211 µM (active)
WaGa
  Potency: 0.0237 µM (active)
C33A
  Potency: 0.631 µM (active)

## CCN(CC)C(=O)N1CCN(C)CC1
MCC-13
  Potency: inactive
MKL-1
  Potency: inactive
MKL-2
  Potency: inactive
UISO
  Potency: inactive
WaGa
  Potency: inactive
C33A
  Potency: inactive

## C=C(CC)C(=O)c1ccc(OCC(=O)O)c(Cl)c1Cl
MCC-26
  Potency: inactive
MKL-1
  Potency: 8.41 µM (active)
MKL-2
  Potency: 15 µM (active)
WaGa
  Potency: 13.3 µM (active)
C33A
  Potency: inactive

## Clc1ccc2c(c1)CCc1cccnc1C2=C1CCNCC1
MCC-13
  Potency: inactive
MCC-26
  Potency: inactive
MKL-2
  Potency: 26.6 µM (active)
C33A
  Potency: inactive

## CCCCC(CC)CN=C(N)NC(N)=NCCCCCCN=C(N)NC(N)=NCC(CC)CCCC (stereo unspecified)
MCC-13
  Potency: 10.6 µM (active)
MKL-1
  Potency: 1.33 µM (active)
MKL-2
  Potency: 1.88 µM (active)
UISO
  Potency: 1.88 µM (active)
WaGa
  Potency: 2.66 µM (active)

## C[C@@H]1C[C@H]2[C@@H]3C[C@H](F)C4=CC(=O)C(Cl)=C[C@]4(C)[C@@]3(F)[C@@H](O)C[C@]2(C)[C@@]1(O)C(=O)CO
MCC-13
  Potency: inactive
MKL-1
  Potency: inactive
MKL-2
  Potency: inactive
UISO
  Potency: inactive
WaGa
  Potency: inactive
C33A
  Potency: inactive

## O=C(N/N=C/c1ccccc1O)c1ccncc1
MCC-26
  Potency: 9.44 µM (active)
MKL-1
  Potency: 1.06 µM (active)
MKL-2
  Potency: 0.75 µM (active)
UISO
  Potency: 0.75 µM (active)
WaGa
  Potency: 2.66 µM (active)
C33A
  Potency: inactive

## c1ccc(-c2ccc(C(c3ccccc3)n3ccnc3)cc2)cc1 (stereo unspecified)
MCC-13
  Potency: inactive
MCC-26
  Potency: inactive
C33A
  Potency: inactive

## C[C@]12CCC(=O)C=C1CC[C@H]1[C@@H]3CC[C@](O)(C(=O)CO)[C@@]3(C)C[C@H](O)[C@@]12F
MCC-13
  Potency: inactive
MKL-1
  Potency: inactive
MKL-2
  Potency: inactive
NIH3T3
  outcome: inactive
UISO
  Potency: inactive
WaGa
  Potency: inactive
C33A
  Potency: inactive

## Nc1ccn([C@@H]2O[C@H](CO)[C@@H](O)C2(F)F)c(=O)n1
C33A
  Potency: inactive

## CC(O)C(=O)O (stereo unspecified)
C33A
  Potency: inactive

## CC(=O)N(O)CCCCCNC(=O)CCC(=O)N(O)CCCCCNC(=O)CCC(=O)N(O)CCCCCN
MKL-1
  Potency: 3.35 µM (active)
WaGa
  Potency: 10.6 µM (active)

## CCN(CC)CCOc1ccc(C(O)(Cc2ccc(Cl)cc2)c2ccc(C)cc2)cc1 (stereo unspecified)
MKL-2
  Potency: 7.5 µM (active)
WaGa
  Potency: 18.8 µM (active)

## CC(CCc1ccccc1)NCC(O)c1ccc(O)c(C(N)=O)c1 (stereo unspecified)
C33A
  Potency: inactive

## Oc1c(Cl)cc(Cl)cc1Sc1cc(Cl)cc(Cl)c1O
C33A
  Potency: inactive

## C[C@]12CC[C@@H]3c4ccc(O)cc4CC[C@H]3[C@@H]1C[C@@H](O)[C@@H]2O
C33A
  Potency: inactive

## COc1cccc(OC)c1C(=O)N[C@@H]1C(=O)N2[C@@H]1SC(C)(C)[C@@H]2C(=O)O
C33A
  Potency: inactive

## Cc1ccc(O)c2ncccc12
MKL-1
  Potency: 15 µM (active)
MKL-2
  Potency: 8.41 µM (active)
UISO
  Potency: 11.9 µM (active)
C33A
  Potency: inactive

## CCCCCCCCCCCCCCCC[N+](C)(C)CCN(Cc1ccc(OC)cc1)c1ncccn1
MKL-1
  Potency: 5.96 µM (active)
MKL-2
  Potency: 2.37 µM (active)
UISO
  Potency: 10.6 µM (active)
WaGa
  Potency: 16.8 µM (active)

## Oc1ccc(Cl)cc1Sc1cc(Cl)ccc1O
MCC-26
  Potency: inactive
MKL-1
  Potency: 21.1 µM (active)
UISO
  Potency: 18.8 µM (active)
WaGa
  Potency: 21.1 µM (active)

## CN1C(CCl)Nc2cc(Cl)c(S(N)(=O)=O)cc2S1(=O)=O (stereo unspecified)
C33A
  Potency: inactive

## C#C[C@]1(OC(C)=O)CC[C@H]2[C@@H]3CCC4=C[C@@H](OC(C)=O)CC[C@@H]4[C@H]3CC[C@@]21C
C33A
  Potency: inactive

## COc1cc(C(=S)N2CCOCC2)cc(OC)c1OC
C33A
  Potency: inactive

## CCOc1ccc(Cc2nccc3cc(OCC)c(OCC)cc23)cc1OCC
MCC-26
  Potency: inactive
MKL-2
  Potency: 16.8 µM (active)

## CN(C(=O)CN(CCO)CC(=O)N(C)C(C)(C)Cc1ccccc1)C(C)(C)Cc1ccccc1
MCC-26
  Potency: inactive
MKL-2
  Potency: 16.8 µM (active)
C33A
  Potency: inactive

## CC(C)NC[C@@H](O)COc1cccc2ccccc12
C33A
  Potency: inactive

## CC(=O)OCC(=O)[C@@]1(O)CC[C@H]2[C@@H]3CCC4=CC(=O)C=C[C@]4(C)[C@H]3[C@@H](O)C[C@@]21C
C33A
  Potency: inactive

## CC1=C(C(=O)OC(C)C)C(c2cccc([N+](=O)[O-])c2)C(C(=O)OC2CN(C(c3ccccc3)c3ccccc3)C2)=C(N)N1 (stereo unspecified)
MKL-1
  Potency: 21.1 µM (active)
MKL-2
  Potency: 16.8 µM (active)
C33A
  Potency: inactive

## CCN(CC)CCNC(=O)COc1ccc(Cl)cc1
C33A
  Potency: inactive

## O=C(OCCOCCO)c1ccccc1Nc1cccc(C(F)(F)F)c1
C33A
  Potency: inactive

## O=C(O)CCCCC(=O)O
C33A
  Potency: inactive

## CCN1CCN(c2cc3c(cc2F)c(=O)c(C(=O)O)cn3C2CC2)CC1
C33A
  Potency: inactive

## C[C@]12C=CC(=O)C=C1CC[C@@H]1[C@@H]2[C@@H](O)C[C@@]2(C)[C@H]1CC[C@]2(O)C(=O)CO
C33A
  Potency: inactive

## Cc1c(C(N)=O)cc([N+](=O)[O-])cc1[N+](=O)[O-]
C33A
  Potency: inactive

## CC(Cc1ccccc1)(NC(=O)CN)c1ccccc1 (stereo unspecified)
C33A
  Potency: inactive

## C/C=C/c1ccc(OC)cc1
C33A
  Potency: inactive

## Nc1ccc(C(=O)Nc2ccccc2N)cc1
MKL-1
  Potency: 18.8 µM (active)
MKL-2
  Potency: 5.96 µM (active)
WaGa
  Potency: 2.66 µM (active)
C33A
  Potency: inactive

## CCCCCCCCCCOCC(O)CN (stereo unspecified)
MCC-26
  Potency: inactive
MKL-2
  Potency: 23.7 µM (active)

## C[C@@H]1CN(CCCn2c3ccccc3c3ccccc32)C[C@H](C)N1
C33A
  Potency: 22.4 µM (active)

## CN1CCCC(CC2c3ccccc3Sc3ccccc32)C1 (stereo unspecified)
MKL-2
  Potency: 23.7 µM (active)
UISO
  Potency: 23.7 µM (active)

## Nc1ccc(/C=C/c2ccc(N)cc2S(=O)(=O)O)c(S(=O)(=O)O)c1
C33A
  activity change, negative = cytotoxicity: -2.85% [at 0.462 µM]

## CCCCCCCCCCCCCCCC[N+](C)(C)CC
MKL-1
  Potency: 0.119 µM (active)
MKL-2
  Potency: 0.0473 µM (active)
UISO
  Potency: 0.668 µM (active)
WaGa
  Potency: 0.119 µM (active)

## CCN1CCCC1=O
C33A
  Potency: inactive

## CCCCc1nc(Cl)c(CO)n1Cc1ccc(-c2ccccc2-c2nn[nH]n2)cc1
C33A
  Potency: inactive

## COc1ccc(/C=C/C(=O)c2ccc(OC)cc2OC)cc1
MKL-2
  Potency: 5.31 µM (active)

## CC(C)(C)CC(C)(C)c1ccc(O)c(Cc2ccc(Cl)cc2Cl)c1
C33A
  Potency: inactive

## COc1c(C)c2c(c(O)c1C/C=C(\C)CCC(=O)O)C(=O)OC2
WaGa
  Potency: 0.531 µM (active)

## CC(=O)OCC(=O)[C@@]12OC(C)(C)O[C@@H]1C[C@H]1[C@@H]3C[C@H](F)C4=CC(=O)C=C[C@]4(C)[C@@]3(F)[C@@H](O)C[C@@]12C
C33A
  Potency: inactive
